Assay results taken from PubChem BioAssay AID720513 (Broad Institute, 2013).
The whole screen tested about 2,100 compounds, of which about 480 (23%) were called active. Another 5% or so got no clear call; they are omitted.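 The calls were made as follows: active = fitted curve reaches 40% activation at or below the top valid concentration, in every replicate test; inconclusive = replicate tests disagree on the call; inactive = the rest, including activity in the opposite direction.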 These entries were drawn from the full list. Results with a measured potency or affinity are listed apart.

Assay: PGC1a acetylation increase, cellular AlphaLISA – cell-based, cherry-picked samples, set 6, dose response (AID 720513);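 also: cells made to overexpress flag tagged PGC1a plus GCN5 acetyltransferase by viral infection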
Conditions: U2OS PGC1a acetylation AlphaLISA, overnight, 0 = neutral, -100 = inhibitor control; series mostly up to 19.5 µM; activation (acetylation increase): at the top concentration

Activation (acetylation increase), inactive:
O=C1/C(=C\c2ccco2)SC(=S)N1Cc1ccccc1 4.17%
O=C(CCN1C(=O)/C(=C/c2ccccc2)SC1=S)NCCCN1CCOCC1 1.04%
CCOc1c(Br)cc(/C=C2/SC(=O)N(CC(=O)N3CCCC3)C2=O)cc1OC -12.5%
CC(/C=C1\SC(=O)N(CCCC(=O)O)C1=O)=C\c1ccccc1 1.4%
O=S(=O)(NCCSc1ccc(Cl)cc1)c1ccc(F)cc1 -13.2%
Cc1ccc(-c2ccc3c(c2)O[C@@H](CN(C)C(=O)C2CCCCC2)[C@H](C)CN([C@H](C)CO)S3(=O)=O)cc1 -79.6%
COc1ccc(NC(=O)N[C@H]2CC[C@H](CCn3cc(-c4ccccc4F)nn3)O[C@@H]2CO)cc1 11.2%
O=C(O)c1cccn1Cc1ccccc1F 15.5%
Cc1c(CNCCc2ccc(Cl)cc2)c(C(=O)O)c(C)n1-c1ccccc1 -14.6%
C[C@@H]1CCCCO[C@H](CN(C)Cc2ccc(C(F)(F)F)cc2)[C@H](C)CN([C@H](C)CO)C(=O)c2cc(NC(=O)Cc3ccccc3)ccc2O1 -25.4%
CC(C)NC(=O)c1c(O)c2ccccc2[nH]c1=O 11%
COc1ccc(S(=O)(=O)N(C)C[C@@H]2Oc3ccc(NS(=O)(=O)c4cn(C)cn4)cc3C(=O)N([C@H](C)CO)C[C@@H]2C)cc1 -1.19%
CCOc1ccc(S(=O)(=O)/N=C(/Nc2ccc(C(C)=O)cc2)c2ccccc2)cc1 35.1%
Cc1cc(NS(=O)(=O)c2ccc(NC(=O)CCCOc3ccccc3)cc2)no1 17.9%
NC(=NC(=O)c1ccccc1)N1CCOCC1 29%
Cc1ccccc1Nc1ncnc2c1cnn2-c1ccccc1 -4.46%
O=C(c1ccc(F)cc1)N(C(=O)c1ccc(F)cc1)c1ncccn1 -7.59%
O=S(=O)(c1ccc(Br)cc1)n1ccc2ccccc21 17.3%
COC(=O)Nc1ccc(S(=O)(=O)N(CCO)CC(F)(F)C(F)F)cc1 -6.68%
Cc1cc(C(=O)OCC(=O)N(C)c2ccccc2)ccc1[N+](=O)[O-] 10.2%
COC(=O)c1ccc(Cl)c(NC(C)=O)c1 14.3%
CCOc1cc(CNC2CCCC2)cc(Cl)c1OCc1ccc(F)cc1 -105%
O=C(C[C@@H]1CC[C@@H](NS(=O)(=O)c2ccc(F)cc2)[C@H](CO)O1)N1CCN(c2ccccc2)CC1 26.8%
O=C(C[C@H]1CC[C@@H](NS(=O)(=O)c2ccc(F)cc2)[C@H](CO)O1)N1CCN(c2ccccc2)CC1 24.9% [at 21 µM]
C=CC[C@@H](CC(=O)N[C@@H](CO)Cc1ccccc1)C(=O)N[C@@H](COC(=O)[C@@H](CC=C)CC(=O)OC(C)(C)C)Cc1c[nH]c2ccccc12 22.7%
COc1ccc(NC(=O)Nc2ccc3c(c2)CC(=O)N([C@H](C)CO)C[C@H](C)[C@@H](CN(C)CC2CCCCC2)O3)cc1 19.9%
Cc1nc(SCC(=O)OCc2ccccc2)c(C#N)c(-c2ccccc2)c1C(=O)Nc1ccccc1 10.7%
CNC(=O)COC(=O)c1cc(-c2ccco2)nc2ccccc12 21.4% [at 10 µM]
COCC(=O)N1CC(=O)N2[C@@H](CO)[C@H](c3ccc(-c4ccncc4)cc3)[C@@H]2C1 -19.7%
O=C(Nc1cccc(OC(F)(F)F)c1)c1ccc(-c2cccnc2)c2ccoc12 14.6%
O=C(NCc1cccc(Cl)c1)c1ccc(-n2ccnc2)c2ccoc12 -31.3%
CC(Oc1ccc2c3c(c(=O)oc2c1)CCC3)C(=O)N[C@@H](Cc1ccccc1)C(=O)O (stereo partly drawn) 2.57%
Nc1ncnc(NCc2ccc(F)cc2)c1[N+](=O)[O-] -6.18%
N#Cc1cccc(-c2ccc([C@@H]3[C@@H]4CN(S(=O)(=O)c5ccc(-c6ccccc6)cc5)C[C@H]3N4)cc2)c1 -102%
COc1cccc(-c2ccc(C3[C@@H]4CN(C(=O)C5CC5)C[C@H]3N4)cc2)c1 (stereo partly drawn) -20.8%
COc1ccccc1-c1ccc([C@@H]2[C@@H]3CN(S(=O)(=O)c4ccc(-c5ccccc5)cc4)C[C@H]2N3)cc1 -95.8%
O=S(=O)(c1ccc(-c2ccccc2)cc1)N1C[C@@H]2N[C@H](C1)[C@@H]2c1ccc(-c2cccnc2)cc1 -89.6%
COc1cccc(S(=O)(=O)N2C[C@@H]3N[C@H](C2)C3c2ccc(-c3ccccc3C)cc2)c1 (stereo partly drawn) -19%
O=C(C1CCCCC1)N1C[C@@H]2N[C@H](C1)C2c1ccc(-c2cccc(F)c2)cc1 (stereo partly drawn) 12.9%
N#Cc1ccc(-c2ccc([C@@H]3[C@@H]4CN(S(=O)(=O)c5ccc(-c6ccccc6)cc5)C[C@H]3N4)cc2)cc1 -96.9% [at 21 µM]
C[C@@H]1CN([C@H](C)CO)C(=O)c2cc(/C=C/c3ccccc3)cnc2O[C@@H]1CN(C)Cc1cccnc1 3.6% [at 21 µM]
COc1cc(CNCCN2CCOCC2)ccc1OCc1ccc(Cl)cc1Cl -59.2%
C[C@@H]1CN([C@H](C)CO)C(=O)c2cc(C#Cc3ccccc3)cnc2O[C@@H]1CN(C)C(=O)c1ccccn1 -6.46%
O=C(CN1C(=O)C2CC=CCC2C1=O)Nc1nccs1 (stereo not drawn) -9.37%
CN(C)CCCNC(=O)CC1C[C@H](C(=O)N2CCCCC2)[C@@]2(CCc3ccccc3)c3[nH]c4ccccc4c3CCN2C1=O (stereo partly drawn) -11.9%
COc1ccc(-n2c(C)c([N+](=O)[O-])c3ccc(O)c(CN(C)C)c32)cc1 -13%
COc1cc(O)c(C(CC(=O)N2CCOCC2)c2ccc(N(C)C)cc2)c(OC)c1 (stereo not drawn) 4.72%
CNC[C@H]1Oc2ccc(NC(=O)CCN3CCOCC3)cc2C(=O)N([C@H](C)CO)C[C@H]1C -13.7% [at 21 µM]
C=CCN(c1ccc(C(=O)Nc2ccc3c(c2)OCO3)cc1)S(C)(=O)=O 28.3%
N#Cc1ccc(-c2ccc(C3[C@@H]4CN(S(=O)(=O)c5ccc(F)cc5)C[C@H]3N4)cc2)cc1 (stereo partly drawn) -93.4%
Cc1cccc(S(=O)(=O)N2C[C@@H]3N[C@H](C2)C3c2ccc(-c3ccccc3C)cc2)c1 (stereo partly drawn) -95.3%
CCCSc1nnc(Sc2nnnn2-c2ccccc2)s1 -36.7%
COc1ccc(CCN2C(=O)c3[nH]nc(-c4ccccc4O)c3C2c2ccccc2)cc1OC (stereo not drawn) 9.8%
COc1ccc(CCN2C(=O)CC(C(C)c3ccccc3)C2=O)cc1OC (stereo not drawn) 8.2%
CCCCN(C)Cc1c(C)[nH]c2ccccc2c1=O 10.8%
COc1ccccc1-c1ccc([C@@H]2[C@@H](CO)N(C(C)=O)C23CN(C(C)=O)C3)cc1 -6.94%
CC1(Cc2ccc(Cl)cc2)C(=O)Nc2ccc(-c3cccnc3)cc21 (stereo not drawn) -18.9%
CO[C@H]1CN(C)C(=O)c2ccc(NC(=O)c3ccc(-c4ccccc4)cc3)cc2OC[C@H](C)NC[C@@H]1C 5.16% [at 21 µM]
CO[C@H]1CN(C)C(=O)c2cc(NC(=O)Nc3ccc(Cl)cc3)ccc2OC[C@H](C)NC[C@@H]1C 20.2%
CCc1oc2c(C)c(O)ccc2c(=O)c1-c1ccc2ccccc2n1 12%
CC1CCCN(Cc2c(O)ccc3c4c(c(=O)oc23)CCCC4)C1 (stereo not drawn) 50.2%
N#Cc1ccc(Cn2c(=O)c(C#N)c3n(c2=O)CCC3)cc1 -13.7%
CC(C)Cn1cnc2c(N)nc3ccccc3c21 16.5%
Cc1ccccc1NC(=O)Nc1ccccc1Br -20.9%
Cc1ccc(C)c(NC(=O)c2nnn(Cc3ccccc3)c2N)c1 -13.6%
Cc1cc(C)n(-c2ccc(Cl)c(C(=O)OCC(N)=O)n2)n1 -15%
CC(C)(C)c1ccc(CCC2OCC(C[N+]3(C)CCOCC3)O2)cc1 (stereo not drawn) 5.53%
Clc1ccccc1CN1CCSCC1 6.01%
COc1ccc(-c2cc(N)n(S(=O)(=O)c3c(F)c(F)c(F)c(F)c3F)n2)cc1OC -103%
O=C(CCSc1nnc(-c2ccc(O)cc2)o1)N1CCOCC1 12.8%
O=S(=O)(c1ccccc1)c1ncc(C(F)(F)F)cc1Cl -79%
NNS(=O)(=O)c1ccc(Cc2ncc(C(F)(F)F)cc2Cl)s1 33.5%
CC(=O)N(c1cccc(C)c1)S(=O)(=O)c1ccc(Cl)cc1 30.1%
CC(C)NC(=O)N(C)C[C@H]1OCc2cnnn2CCCC(=O)N([C@@H](C)CO)C[C@H]1C 7.69%
Oc1ccc(/C=N/Nc2nc(-c3ccc(Cl)cc3)cc(C(F)(F)F)n2)cc1 -17.5%
COc1cccc(OC)c1NC(=O)C1CCCN1C(=O)NCc1ccccc1 (stereo not drawn) 2.12%
CCOc1ccc(N(C(=O)Nc2ccccc2)C2=NCCC2)cc1 24.3%
Cn1cccc1C(=O)OCC(=O)Nc1ccc2c(c1)CCC2 10.5%
O=C(CCC1CCCCC1)NCc1cccs1 -11.8%
O=C(OCc1ccccc1)N1CCC2CC1c1cc(-c3ccc(F)cc3)ccc12 (stereo not drawn) 1.69%
CCOc1ccc(NS(=O)(=O)c2ccc3c(c2)oc(=O)n3C)cc1 -6.91%
COc1ccc(Cl)cc1NC(=O)CN1CCC(n2nnc3cc(C)ccc32)CC1 12.8%
O=C(Cc1ccc(-n2cccc2)cc1)NCc1cccs1 -20.2%
O=C(NCC[C@@H]1CC[C@H](NS(=O)(=O)c2ccccc2)[C@@H](CO)O1)c1ccccc1F 18.5%
CCOC(=O)C1CCCN(C(=O)CSc2ccc(Br)cc2)C1 (stereo not drawn) -4.05%
CCCNC(=O)Nc1ccc2c(c1)C(=O)N(C)C[C@H](OC)[C@H](C)CN(CC1CCCC1)[C@@H](C)CO2 16.9%
O=C(Cc1ccccn1)N[C@H]1CC[C@H](CCn2cc(-c3ccccc3)nn2)O[C@@H]1CO -10.6%
CCNC(=O)C1(C)CCCN1Cc1ccccc1Cl (stereo not drawn) 44.3%
N#CC(C#N)=c1ccc2c(c1)NC1(CCCCC1)N=2 -10.6%
O=C(c1ccco1)N(Cc1ccc([N+](=O)[O-])cc1)c1ccc(Br)cc1 32.8%
C#CCN(C[C@@H]1[C@@H](OC(=O)NCC2CCCCC2)[C@@H](OC(=O)NCC2CCCCC2)Cn2c(=O)ccc(=O)n21)S(=O)(=O)c1ccc(C)cc1 -98.4%
COc1ccc(OCCCC(=O)OCC(=O)Nc2c(C)nn(-c3ccccc3)c2C)cc1 -6.1%
O=C(C[C@@H]1C=C[C@@H](NC(=O)Nc2ccc(C(F)(F)F)cc2)[C@H](CO)O1)NCc1ccccn1 -16.3%
